Compound activity as filed in PubChem.
ATXN2 expr inh – reduces ATXN2 reporter expression in HEK-293 cells | 0.72% of 360,000 active | AID 1745845 | Potency, µM (highest dose often 57 µM), inactives show at the highest dose activity change, negative = inhibition, most hits filed as inhibitors | HEK-293 ATXN2-luciferase reporter, luminescence, 24 h; note: potency is the fitted concentration of half-maximal effect; % is set by controls: 0 for no effect and ±100 for the full control effect; nearly all actives have a fitted effect of over 55% in size
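ATXN2-luciferase reporter cells (luciferase flanked by upstream and downstream ATXN2 gene portions) were treated 24 h at 37 °C with compounds at up to 57 uM. SteadyGlo luminescence gave expression; GF-AFC fluorescence gave viability.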
IL1B secr inh – inhibitors of inflammasome signaling (IL-1 beta secretion); THP-1 LPS/ATP IL-1B secretion, AlphaLISA, 16 h; active compounds read low; activity change, % at 57.5 µM; 4.7% of 360,000 active; AID 743279; in the data active = activity change below about -50%; inconclusive = mostly about -30% to -49%; note: % is set by controls: 0 for no effect and ±100 for the full control effect
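THP-1 cells pretreated 1 hr with compounds (up to 57.5 uM final), then stimulated with LPS (250 ng/mL final) plus ATP (1.25 mM final); secreted IL-1B measured by AlphaLISA after 16 hr, decreased signal indicating inhibition.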
USP2a block – blocks human ubiquitin-specific protease USP2a; 0.01% of 330,000 active; USP2 core, Ub-CHOP2 coupled fluorogenic reporter, 485/531; O75604; Potency, µM (top dose mostly 38.3 µM), without a hit: top-dose activity change, negative = inhibition, most hits filed as inhibitors; AID 463254;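 note: potency is the fitted concentration of half-maximal effect; plate controls were DMSO wells for no effect and full inhibition by NEM control for full effect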
Target sequence (O75604 whole entry, looked up): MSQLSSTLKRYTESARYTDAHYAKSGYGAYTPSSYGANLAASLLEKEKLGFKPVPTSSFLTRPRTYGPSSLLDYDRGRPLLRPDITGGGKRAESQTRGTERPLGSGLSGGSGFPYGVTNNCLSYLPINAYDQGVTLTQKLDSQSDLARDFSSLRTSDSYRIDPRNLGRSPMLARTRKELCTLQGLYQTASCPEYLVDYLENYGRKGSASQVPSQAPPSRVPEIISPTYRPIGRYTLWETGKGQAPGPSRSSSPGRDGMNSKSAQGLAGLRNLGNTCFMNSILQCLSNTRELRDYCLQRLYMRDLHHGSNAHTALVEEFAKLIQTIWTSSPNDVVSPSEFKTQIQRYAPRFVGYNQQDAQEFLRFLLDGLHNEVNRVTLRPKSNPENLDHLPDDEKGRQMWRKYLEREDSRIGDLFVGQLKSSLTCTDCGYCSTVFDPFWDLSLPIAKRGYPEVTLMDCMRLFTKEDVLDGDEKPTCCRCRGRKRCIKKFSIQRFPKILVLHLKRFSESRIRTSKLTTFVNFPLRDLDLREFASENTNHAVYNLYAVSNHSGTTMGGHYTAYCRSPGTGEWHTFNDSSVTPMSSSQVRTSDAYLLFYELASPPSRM
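Deubiquitinase activity read as fluorescence (485/531 nm) after Ub-CHOP2 cleavage activates the enterokinase reporter on its substrate; USP2 core 10nM, Ub-CHOP2 and substrate 25nM each, 30min compound preincubation then 60min RT; data normalized to NEM, curves fitted.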
USP1-UAF1 inh – blocks the human USP1/UAF1 deubiquitinase complex; recombinant USP1/UAF1, Ub-Rhodamine cleavage fluorescence; Potency, µM (top dose mostly 57.1 µM), for inactives: at the highest dose activity change, negative = inhibition, usual class: inhibitors; 0.23% of 390,000 active; note: potency is the fitted concentration of half-maximal effect; % is set by controls: 0 for no effect and ±100 for the full control effect; nearly all actives have a fitted effect of over 60% in size
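USP1/UAF1 complex (1 nM) preincubated 15 min at room temperature with compound, then Ub-Rho substrate (150 nM final) added. Kinetic fluorescence at 480/540 nm over 6 reads at 60 s intervals; 50 mM HEPES pH 7.8, 0.5 mM EDTA, 0.1 mg/ml BSA, 1 mM TCEP, 0.01% Tween-20.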
ATXN viability – reduces viability in counter-screen for ATXN expression inhibitors; 0.49% of 400,000 active; Potency, µM (top dose mostly 56.7 µM), most hits filed as cytotoxic; S2 cells (HEK-293 line with an ATXN2-luciferase reporter) viability, CellTiter-Fluor protease fluorescence, 24 h; note: potency is the fitted concentration of half-maximal effect; nearly all actives have a fitted effect of over 40% in size
Numbers without * were called inactive; i = inactive; ? = inconclusive; / = not tested or not shown. In the library only some 4.8% were active in any assay of this set; here they are far more common. Unless noted, calls come from the whole dose curve; as a rule, active = well fitted curve in the direction sought with a large enough effect; inconclusive = small, poorly fitted or top-dose-only effect, or another doubt; inactive = no such curve, though single readings can be large; an effect the other way counts as inactive or inconclusive.

SMILES	ATXN2 expr inh	IL1B secr inh	USP2a block	USP1-UAF1 inh	ATXN viability
COc1ccc(C2=NN(CN3C(=O)C(=O)c4ccccc43)C(c3ccc(Br)cc3)C2)cc1 (centres undefined)	53%	-79*	2%	-1%	i
COc1cc(OC)c(OC)cc1/C=C1\CCC(C2CCCC2)C1=O (centres undefined)	/	-51*	-5%	-8%	i
C=CCn1c(SCC(=O)Nc2cccc(S(N)(=O)=O)c2)nc2sc(C)c(C)c2c1=O	-5%	-61*	-10%	-4%	i
COc1ccc(-n2nnnc2S(=O)(=O)Cc2ccc(C(=O)O)cc2)cc1	?	-87*	0%	-6%	?
CC(C)c1nc(SCC(=O)NC2CCCCC2)c2ccccc2n1	-2%	-7	-1%	-18%	i
CCOC(=O)c1c(C)[nH]c(C2=NNC(=NC3CC3)SC2)c1C	11µM*	-50*	-1%	-21%	i
CC(C)(C)CC(=O)Nc1nnc(C(F)(F)F)s1	1%	18	2%	1%	i
COc1ccccc1C(=O)Oc1c(Sc2ccccc2)c(C)nn1-c1ccccc1	?	/	/	-26%	11µM*
Cc1cc2c(c(=O)o1)C(c1cccs1)C(C#N)=C(N)O2 (centres undefined)	4%	-63*	-3%	-18%	?
CC(=O)c1ccc(OC(=O)/C=C/c2ccccc2)cc1	/	-5	6%	-17%	?
Cc1cccc(NC(=O)CNC(=O)c2cccs2)n1	1%	-4	1%	0%	i
Cc1ccc(C(C)C)c(OCCSc2nc3ccccc3n2CC(O)CO)c1 (centres undefined)	?	/	/	-13%	?
Cc1ccc2nc(C)cc(Nc3ccc4c(c3)OCCO4)c2c1	-19%	?	-1%	-7%	?
CCN(CC)CCCNC(=O)c1ccc(S(=O)(=O)Nc2ccc(C)c(C)c2)cc1	2%	-4	0%	-5%	i
Cc1cc(C)cc(-n2c3ccc(NC(=O)Cc4cccc5ccccc45)cc3c(=O)n2C)c1	-27%	0	/	/	0.56µM*
Cc1ccc(C(=O)Nc2ncc(C)s2)o1	1%	-2	1%	-14%	i
COc1ccc2sc(NC(=O)NC(=O)c3c(Cl)cccc3Cl)nc2c1	21%	-88*	-5%	1%	i
Cc1ccc(S(=O)(=O)Nc2c(C)n(C)n(-c3ccccc3)c2=O)cc1C(=O)OC(C)C(=O)c1ccccc1 (centres undefined)	/	0	/	-20%	i
Cc1ccc(NS(=O)(=O)c2cc(NC(=O)c3ccc4c(c3)NC(=O)CS4)ccc2C)c(C)c1	?	-115*	2%	-13%	?
O=C(NNc1nc(-c2ccccc2)c2cc(Br)ccc2n1)c1ccc(S(=O)(=O)N2CCOCC2)cc1	-10%	-51*	0%	-1%	i
CCOC(=O)N1CCN(Cc2ccc3c(c2)CN(C(=O)c2noc4c2CCCC4)CCO3)CC1	/	/	/	/	i
Cn1c(-n2cccc2)c(-c2c(-c3ccccc3)[nH]c3c2c(=O)[nH]c(=O)n3C)c(=O)[nH]c1=O	9%	/	0%	1%	i
CCc1cccc(C)c1NC(=O)c1cnn(-c2ccc(F)cc2)c1-n1cccc1	-10%	/	/	-23%	i
CC1=C[C@@H]2[C@@H]([C@@H](O)C[C@@]3(C)[C@H]2C[C@@H](C)[C@]3(O)C(=O)CO)[C@@]2(C)Cc3cnn(-c4ccccc4)c3C=C12	-23%	/	/	/	/
Cc1nc(N2CCc3ccccc3C2)[nH]c(=O)c1Cc1ccccc1	8%	-1	-6%	-18%	i
CN(C)CCCNc1cc(O)c2ncccc2c1	20µM*	/	-1%	/	?
COc1ccc(C(C)(O)c2nc(-c3cccc(NC(C)=O)c3)cs2)cc1 (centres undefined)	20%	29	/	/	i
N#Cc1c(NC(=S)NC(=O)c2ccccc2)sc2c1CCCC2	41%	2	2%	-20%	i
CCC(C)(C)c1ccc(Oc2ccc(N)cc2)cc1	6.7µM*	-12	-1%	-19%	i
